# Bioassay records as filed in PubChem.
# Rows were chosen to be rich in hits. Some 19% of all compounds tested hit in one or more screens of this group.
# TDP1 cell CPT – DT40-hTDP1 cell growth loss with CPT; chicken DT40 Tdp1-/-;hTDP1 cells + 20 nM CPT, ATP luminescence, 48 h; Potency, µM (series often up to 46.2 µM), actives largely listed as inhibitors; 420,000 tested, 12% active; AID 686979; further: nearly all actives have a fitted effect of over 55% in size
#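 Chicken DT40 Tdp1-/- cells complemented with human TDP1, 400 cells/well, exposed to compounds plus 20 nM camptothecin for at least 48 h at 37 C; viability read as ATP content by CellTiter-Glo luminescence.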
# TDP1 cell noCPT – qHTS for Inhibitors of human tyrosyl-DNA phosphodiesterase 1 (TDP1): qHTS in cells in absence of CPT; Potency, µM (highest dose often 46.2 µM), usual class: inhibitors; 420,000 tested, 15% active; DT40 Tdp1-/- hTDP1 cells, no CPT, ATP luminescence, 48 h; AID 686978, 2013; further: nearly all actives have a fitted effect of over 55% in size
#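 Camptothecin absent (DMSO only). Human TDP1-complemented DT40 knockout cells, 400 cells/well, 37 °C for minimum 48 hr; ATP measured via CellTiter-Glo, 30 min dark incubation, luminescence.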
# HT1080 IDH1KD tx – HT-1080 IDH1 knockdown cell toxicity (counter line); HT-1080 IDH1 knockdown viability, ATP luminescence, 48 h; Potency, µM (titrated, usually from 46.1 µM), actives largely listed as cytotoxic; 360,000 tested, 2% active; AID 686971
#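 IDH1KD HT-1080 cells, 750/well, RPMI + 5% FBS; compound pinned after 2 h settling; 48 h, 37 °C; CellTiter-Glo luminescence; % activity normalised to DMSO and no-cell wells; curves fitted, classed by r2 and efficacy.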
# HT1080-NT tox – kills 2HG-producing HT-1080-NT fibrosarcoma cells; HT-1080-NT fibrosarcoma viability, CellTiter-Glo ATP luminescence, 48 h; Potency, µM (doses to about 46.1 µM), actives largely listed as cytotoxic; 360,000 tested, 1.6% active;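 further: NT is the 2HG producing partner of a matched IDH1 knockdown line; nearly all actives have a fitted effect of over 55% in size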
#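 HT-1080-NT fibrosarcoma cells (2HG-overproducing), 750 cells/well in RPMI with 5% FBS, dosed after 2 h and incubated 48 h at 37C. CellTiter-Glo luminescence normalized to DMSO and no-cell wells; concentration-response curves fitted and classed.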
# IL1B secr inh – blocks inflammasome-driven IL-1 beta release | THP-1 LPS/ATP IL-1B secretion, AlphaLISA, 16 h; hits give low values | activity change, % at 57.5 µM | 360,000 tested, 4.7% active; in the data active means activity change below about -50%; inconclusive means mostly about -30% to -49%
#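 Secreted IL-1B measured by AlphaLISA bead assay after 16 h compound exposure of THP-1 cells; compounds (final up to 57.5 uM) added 1 h before LPS (250 ng/mL) and ATP (1.25 mM) stimulation; lower signal means less secretion.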
# A number is an active result; . = inactive; ? = inconclusive; / = no result given; ! = not active in a repeat; [ ] = dose if it differs, or a comment. Unless noted, the call rests on the fitted dose curve; in most records, active means well fitted curve in the direction sought with a large enough effect; inconclusive means small, poorly fitted or top-dose-only effect, or another doubt; inactive means no such curve, though single readings can be large; an effect the other way counts as inactive or inconclusive.
SMILES,TDP1 cell CPT,TDP1 cell noCPT,HT1080 IDH1KD tx,HT1080-NT tox,IL1B secr inh
Cc1nc(C(F)(F)F)ccc1C(=O)N1CCC1(C)C(=O)NCc1ccc(Cl)cc1 (stereo unspecified),.,?,.,.,.
CCOc1ccc(-c2nn3c(-c4cc(-c5ccccc5)n[nH]4)nnc3s2)cc1,16µM,14µM,/,/,/
O=C(N/N=C/c1ccccc1)c1c(O)c2ccccc2[nH]c1=O,9.2µM,11.6µM,.,.,.
O=C(NCC(c1ccco1)N1CCCC1)c1cn(-c2ccccc2)nc1-c1ccc(F)cc1 (stereo unspecified),16.4µM,10.3µM,.,.,.
CCC[C@H]1CN(c2ccc(Br)cc2)C(=O)[C@@H]1CC(=O)Nc1ccccc1,?,?,.,.,.
NS(=O)(=O)c1ccc(NC(=O)/C=C/c2cccs2)cc1,.,.,.,.,.
Cc1cc(C)n(-c2nnc(Nc3ccc(C)c(C)c3)c3ccccc23)n1,?,.,/,/,/
CC1(C(=O)Nc2ncc(Cc3ccc(Br)cc3)s2)Cc2ccccc2C(=O)O1 (stereo unspecified),23µM,23µM,/,/,/
COCCN(C(=O)COC(=O)/C=C/c1ccc(C(F)(F)F)cc1)c1c(N)n(Cc2ccccc2)c(=O)[nH]c1=O,20.6µM,20.6µM,.,.,.
Clc1cccc(-c2nc3ccc(Br)cn3c2Cc2ccccc2)c1,?,?,.,.,.
CCN(CC)C(=O)[C@H]1CC(CC(=O)NCc2cccc(C(F)(F)F)c2)C(=O)N2CCc3c([nH]c4ccc(OC)cc34)[C@]12C (stereo partly specified),16µM,15µM,.,.,.
O=C(NCc1ccc(F)cc1)c1ccc(CS(=O)(=O)Cc2ccc(F)cc2)o1,?,?,.,.,.
CC1=C(C(=O)N(C(C)C)C(C)C)CC(CC(=O)NCCc2ccccn2)C(=O)N1Cc1ccc(F)cc1 (stereo unspecified),.,.,.,.,.
COc1ccc(CN2CCOc3ccc(CN4CCC(O)(c5cccnc5)CC4)cc3C2)c(C)c1C,?,16µM,/,/,/
COc1ccc(OC)c(CN2C(=O)CSCC2(C)C(=O)Nc2c(C)cccc2C)c1 (stereo unspecified),.,.,.,.,-67
O=C1OC(=O)c2cc([N+](=O)[O-])ccc21,.,.,.,.,-53.6
Cc1ccc2nccc(/C=C/c3ccc(N(C)C)cc3)c2c1,11.2µM,14.1µM,/,/,/
CCN1C(=O)/C(=C/C=C2/SCCN2C)SC1=S,?,13µM,.,.,?
O=CNc1c(Cl)cc2c(c1Cl)Cc1cc([N+](=O)[O-])ccc1-2,12µM,12µM,.,.,.
CCCOc1ccccc1OCC(=O)Nc1cc(Cl)ccc1-n1cncn1,?,?,.,.,?
CN1CCN(c2ccc(-c3cccc(NC(=O)COc4ccc(Cl)cc4Cl)c3)nn2)CC1,?,?,.,?,.
CCc1ccc(S(=O)(=O)N(C(=O)c2ccncc2)c2ccc3oc(C)c(C(=O)OC)c3c2)cc1,2.9µM,2.6µM,/,/,/
S=C(NCCc1ccccc1)Nc1ccc(Br)cc1,?,23µM,.,.,-70
COc1cccc(CNC(=O)CCC2CCCN(C(=O)Cc3ccccc3F)C2)c1 (stereo unspecified),?,?,.,.,.
Cn1nc(-c2ccccc2)c2ncc(C(F)(F)F)cc21,.,.,?,.,.
SMILES,TDP1 cell CPT,TDP1 cell noCPT,HT1080 IDH1KD tx,HT1080-NT tox,IL1B secr inh
COc1cccc(C2=CC(c3cccs3)n3nnnc3N2)c1 (stereo unspecified),2.3µM,3.3µM,8.2µM,8.2µM,.
COc1ccc(Cc2c(C3CCCCC3)nc3ccc(Br)cn23)c(C)c1,16.4µM,23.1µM,.,.,.
CC(=O)c1cccc(OC(=O)c2ccc3c(=O)n4c(nc3c2)CCC4)c1,.,.,.,.,.
CCCc1cc(=O)[nH]c(SCC(=O)N2c3ccccc3CC2C)n1 (stereo unspecified),.,.,.,.,.
CC(=O)/C=C1\N(C)c2ccc(C)cc2C1(C)C,6.5µM,5.2µM,.,.,.
Cc1ccc(C)c(N(CC(=O)NC2CCCC2)C(=O)CCC(=O)Nc2nccs2)c1,.,.,.,.,?
O=c1[nH]c(/C=C/c2ccc(Br)cc2)nc2ccccc12,.,.,.,.,.
C/C(=N/NC(=O)Cc1cccn1C)c1ccccc1,.,.,.,.,.
C(=N\N(c1ccccc1)c1ccccc1)/c1ccc(N2CCOCC2)s1,.,?,.,.,.
CCO[C@H]1OC(C(=O)NCc2nc3ccccc3[nH]2)=C[C@@H](c2ccccc2)[C@@H]1CCCO,?,?,.,.,.
COC(=O)N1CCC2(CCN(Cc3ccccc3)CC2)CC1,.,.,/,/,/
CCC1CCc2c(sc3ncnc(N4CCOCC4)c23)C1 (stereo unspecified),?,18µM,.,.,.
CCc1nccn1CCC(=O)NC1CCCc2c1cnn2-c1ccc(F)cc1F (stereo unspecified),?,?,.,.,.
CN(C)S(=O)(=O)c1ccc(S(=O)(=O)NCc2cccs2)cc1,.,.,.,.,.
CN(N=O)C(=O)N[C@@H]1[C@@H](O)[C@H](O)[C@@H](CO)O[C@@H]1O,.,.,/,/,/
COc1ccc(CN2C[C@H](Sc3nc4ccccc4[nH]3)C[C@H]2C(=O)N2CCCN(C)CC2)cc1C,.[9.04 µM],.,/,/,/
C/C(=N/NC(=O)c1cccc(C)c1)c1c(O)cc(C)oc1=O,?,23.1µM,.,.,.
COc1ccc(CCNS(=O)(=O)c2ccc3c(c2)CC(C)N3C(=O)C2CCC2)cc1OC (stereo unspecified),?,13µM,/,/,/
Cc1nc(NC(=O)c2ccc(F)cc2)sc1C(=O)Nc1ccc2c(c1)CCC2,?,?,.,?,.
CC1CCN(S(=O)(=O)c2ccc3c(c2)N(CC(=O)N(C)Cc2ccccc2)C(=O)CO3)CC1,?,21µM,/,/,/
Cc1ccc2nc(-c3ccccc3C)c(CN(CC3CCCO3)C(=O)c3cccs3)cc2c1 (stereo unspecified),.,.,/,/,/
CN(C)C(=O)c1ccc(NC(=O)c2cccc(S(=O)(=O)N3CCCc4ccccc43)c2)cc1,23µM,16µM,.,?,.
CCOC(=O)C(C)Oc1cccc2c(=O)n(CC(=O)Nc3ccc(OC)cc3)ccc12 (stereo unspecified),.,.,.,.,-54.6
CCc1cc(C(=O)NCC(c2ccco2)N2CCCCC2)sc1C (stereo unspecified),?,14.6µM,.,.,.
CC(=O)N1CCCC(C)(C(=O)Nc2cccc(OC(C)C)c2)C1 (stereo unspecified),.,.,.,.,.
O=C(NCCSc1ccccc1)c1ccc(Br)cc1,.,.,.,.,.
CC(O)(c1ccccc1)c1nc(-c2ccc(Cl)cc2)cs1 (stereo unspecified),?,?,?,.,.
Cc1ccc(S(=O)(=O)N2CCCCC2)cc1NC(=O)COC(=O)Cc1cccc(C(F)(F)F)c1,.,?,.,.,.
